Assay outcomes from PubChem BioAssay.
PLK1 PBD block – qHTS for Inhibitors of PLK1-PDB (polo-like kinase 1 - polo-box domain): Primary Screen | 360,000 tested, 2.8% active | Plk1 PBD binding of FITC phosphopeptide, fluorescence polarization | Potency, µM, actives largely listed as inhibitors | AID 720504, 2013 | Serine/threonine-protein kinase PLK1 (Homo sapiens), P53350; note: series mostly up to about 57 µM; nearly all actives have a fitted effect of over 65% in size
VDR inh – Inhibitors of the vitamin D receptor (VDR): qHTS. Vitamin D3 receptor (Homo sapiens), P11473. VDR-SRC2-3 peptide fluorescence polarization, 2 h. Potency, µM, usual class: inhibitors. 400,000 tested, 0.93% active
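Measured by FP: displacement of SRC2-3 coactivator peptide from VDR by library compounds, following a two-hour ambient incubation.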
BAZ2B block – qHTS Assay for Inhibitors of BAZ2B; AlphaScreen BAZ2B-H3K14Ac peptide displacement; 360,000 tested, 4.4% active; Potency, µM (highest dose often 114 µM), usual class: inhibitors; Bromodomain adjacent to zinc finger domain protein 2B (Homo sapiens), Q9UIF8; note: nearly all actives have a fitted effect of over 60% in size
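AlphaScreen luminescence quantifies BAZ2B engagement of H3K14Ac peptide; the protein and biotinylated peptide are both at 50 nM final, buffer PBS pH 7.4 with 0.01% Tween-20, all steps at room temperature.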
JMJD2A Tudor – qHTS Assay for Inhibitors of JMJD2A-Tudor Domain | Lysine-specific demethylase 4A (Homo sapiens), O75164 | AlphaScreen JMJD2A-Tudor / H3K4me3 peptide binding | 390,000 tested, 4.4% active | Potency, µM (titrated, usually from 114 µM), actives largely listed as inhibitors | AID 504339, 2011; note: nearly all actives have a fitted effect of over 50% in size
G9a block – qHTS Assay for Inhibitors of Histone Lysine Methyltransferase G9a; 350,000 tested, 8.8% active; G9a H3K9 monomethylation, AlphaScreen, 2 h; Potency, µM (highest dose often 102 µM), actives largely listed as inhibitors; note: nearly all actives have a fitted effect of over 75% in size
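G9a (20 nM) preincubated 15 min RT with compounds, then 500 nM biotinylated H3K9 peptide and 20 uM SAM added; 2 h RT reaction. Monomethyl-H3K9 product detected by AlphaScreen with anti-H3K9me1 antibody, streptavidin donor and anti-rabbit IgG acceptor beads.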
HP1b chromo inh – HTS for Inhibitors of HP1-beta Chromodomain Interactions with Methylated Histone Tails; Chromobox protein homolog 1 (Homo sapiens), P83916; AlphaScreen HP1-beta / biotin-H3K9me3 peptide binding; Potency, µM (series often up to 114 µM), actives largely listed as inhibitors; 390,000 tested, 0.56% active; AID 540317, 2011; note: nearly all actives have a fitted effect of over 70% in size
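HP1-beta protein (50 nM final) preincubated 30 min at room temperature with biotinylated H3(1-18)K9me3 peptide (50 nM) in PBS pH 7.4, 0.01% Tween-20, then compound added for 30 min. AlphaScreen streptavidin donor/nickel chelate acceptor beads (10 ug/mL final), 30 min dark, luminescence read.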
Numbers stand for hits; ! = not active in a repeat; [ ] = remark or other dose. A selection: hits, their analogues and other compounds. The true share with any hit is near 11%. Calls come from the whole dose curve; as a rule, active = well fitted curve in the direction sought with a large enough effect; inconclusive = small, poorly fitted or top-dose-only effect, or another doubt; inactive = no such curve, though single readings can be large; an effect the other way counts as inactive or inconclusive.

Screening COc1ccc(N2C(=O)CC(N3CC=C(c4ccccc4)CC3)C2=O)cc1 (centres undefined) returned PLK1 PBD block inactive, VDR inh inactive, BAZ2B block inactive, JMJD2A Tudor inactive, G9a block 10µM and HP1b chromo inh inactive.
For CN(C[C@H](Cc1ccccc1)N(C[C@H](Cc1ccccc1)N(CCC(C)(C)C)N=O)N=O)N=O the results were PLK1 PBD block inactive, VDR inh inactive, BAZ2B block inconclusive, JMJD2A Tudor inconclusive, G9a block inactive[12.7 µM] and HP1b chromo inh inactive.
`CCCCn1c(-c2ccoc2C)n[nH]c1=S` gave PLK1 PBD block inactive, VDR inh inactive, BAZ2B block inactive, JMJD2A Tudor 7.9µM, G9a block 4µM and HP1b chromo inh inactive.
For C=CCN1C(=O)NC(=O)/C(=C/c2ccoc2)C1=O the results were PLK1 PBD block 8.4µM, VDR inh inactive, BAZ2B block inactive, JMJD2A Tudor inconclusive, G9a block inactive and HP1b chromo inh inactive.
Screening CC/C(=N\NC(=O)c1ccccc1)c1c(O)n(Cc2ccccc2)c(=O)[nH]c1=O returned PLK1 PBD block inactive, VDR inh inactive, BAZ2B block inactive, JMJD2A Tudor inactive, G9a block inconclusive and HP1b chromo inh inconclusive.
`CCCCC/C=C\C/C=C\CCCCCCCCCC(=O)NCCc1ccc(O)c(O)c1` gave VDR inh inactive.
For O=C1NC(=O)N(Cc2cccs2)C(=O)/C1=C/c1ccc(N2CCOCC2)cc1 the results were PLK1 PBD block 3µM, VDR inh inconclusive, BAZ2B block inconclusive, JMJD2A Tudor inactive, G9a block inconclusive and HP1b chromo inh inactive.
Cn1c(O)c(/C=N/N2CCOCC2)c(=O)n(-c2ccccc2)c1=S was read as PLK1 PBD block inactive, VDR inh inactive, BAZ2B block inactive, JMJD2A Tudor inactive, G9a block inactive and HP1b chromo inh inactive.
Screening CN1CCN(C(=O)COc2ccc(S(=O)(=O)Nc3ccc(Cl)cc3)cc2)CC1 returned PLK1 PBD block inactive.
`CN1C(=O)C(=Cc2cc([N+](=O)[O-])ccc2N2CCCCC2)C(=O)N(C)C1=O` gave PLK1 PBD block inactive, VDR inh inactive, BAZ2B block inconclusive, JMJD2A Tudor inactive, G9a block inactive and HP1b chromo inh inactive.
Screening O=C(CCC(=O)Nc1ccccc1Cl)N/N=C/c1ccccc1 returned PLK1 PBD block inactive, VDR inh inactive, BAZ2B block inactive, JMJD2A Tudor inactive, G9a block inactive and HP1b chromo inh inactive.
Screening O=C(COc1ccccc1)N1CCN(Cc2c[nH]c3ccccc23)CC1 returned PLK1 PBD block inactive, VDR inh inactive, JMJD2A Tudor 7.9µM, G9a block 13µM and HP1b chromo inh inactive.
For CCN1CCN(Cc2ccc(C)cc2C)CC1 the results were PLK1 PBD block inactive, VDR inh inactive, BAZ2B block inconclusive, JMJD2A Tudor inactive, G9a block 56µM and HP1b chromo inh inactive.
Screening O=C(CCC1CCCN(Cc2cccc3c2OCO3)C1)NCc1ccc(F)c(F)c1 (centres undefined) returned PLK1 PBD block inactive, VDR inh inactive, BAZ2B block inactive, JMJD2A Tudor inactive, G9a block inactive[12.7 µM] and HP1b chromo inh inactive.
`O=C1NC(=O)N(Cc2ccccc2Cl)C(=O)/C1=C/N1CCOCC1` gave PLK1 PBD block inconclusive, VDR inh inconclusive, BAZ2B block inactive, JMJD2A Tudor inactive, G9a block inconclusive and HP1b chromo inh inactive.
For CC(Oc1cc2oc(=O)c3c(c2cc1Cl)CCCC3)C(=O)NCc1ccccn1 (centres undefined) the results were PLK1 PBD block 24µM, VDR inh inactive, BAZ2B block inactive, JMJD2A Tudor inactive, G9a block inconclusive and HP1b chromo inh inactive.
N#Cc1cccc(NC(=O)c2sc3nc4c(cc3c2N)N2CCC4CC2)c1 was read as VDR inh inactive, BAZ2B block inactive, JMJD2A Tudor inactive, G9a block inactive and HP1b chromo inh inactive.
`COc1cc(OC)c(OC)cc1CNCCc1cccc(F)c1` gave PLK1 PBD block inactive, VDR inh inactive, BAZ2B block 56µM, JMJD2A Tudor 7.9µM, G9a block inactive and HP1b chromo inh inconclusive.
For Cc1ccc(C2=NOC(C)(c3nnc(-c4ccccc4)o3)C2)cc1 (centres undefined) the results were PLK1 PBD block inactive, VDR inh inactive, JMJD2A Tudor inactive and HP1b chromo inh inactive.
For CCc1ccc(-n2c(O)c(/C=N/NC(=O)c3ccncc3)c(=O)[nH]c2=O)cc1 the results were PLK1 PBD block inactive, VDR inh inactive, BAZ2B block 56µM, JMJD2A Tudor inconclusive, G9a block inactive and HP1b chromo inh inactive.
For COc1cc2c(cc1OC)-c1c(OC)c(OC)c(OC)c3ccnc(c13)C2=O the results were PLK1 PBD block inactive, VDR inh inactive, BAZ2B block 28µM, JMJD2A Tudor inconclusive, G9a block inconclusive and HP1b chromo inh inactive.
`CCCC(C)C1(CC)C(=O)N=C(S)NC1=O` (centres undefined) gave VDR inh inactive.
CC1C(=O)OC2C1CC[C@@]1(C)C=CC(=O)[C@@]3(C)O[C@@]213 (some centres undefined) was read as VDR inh inactive and G9a block inconclusive.
Screening c1cc(CN2CC3(CCNCC3)C2)ccn1 returned VDR inh inactive and G9a block inactive[12.7 µM].
`COC(=O)C[C@@](O)(CCC(C)(C)O)C(=O)O[C@@H]1C(OC)=C[C@]23CCCN2CCc2cc4c(cc2[C@@H]13)OCO4` gave VDR inh inactive.
COc1ccc(CN2C(=O)NC(=O)/C(=C/c3ccoc3)C2=O)cc1 was read as PLK1 PBD block 2.4µM, VDR inh inactive, BAZ2B block 50µM, JMJD2A Tudor 56µM, G9a block 18µM and HP1b chromo inh 22µM.
Nc1c(C(=O)Nc2ccc(F)c(Cl)c2)sc2nc3c(cc12)N1CCC3CC1 was read as VDR inh inactive, BAZ2B block inactive, JMJD2A Tudor inconclusive, G9a block 8.9µM and HP1b chromo inh inactive.
CC1(C)C(=O)[C@@H]2OC2[C@@]2(C)C1CC(O)[C@]1(C)C2CC[C@@]2(C)C(c3ccoc3)OC(=O)C3OC312 (some centres undefined) was read as VDR inh inactive.
`CN(C)C(=S)SSC(=S)N(C)C` gave PLK1 PBD block 0.34µM, VDR inh 2.5µM!, BAZ2B block inactive, JMJD2A Tudor inactive, G9a block 1.3µM and HP1b chromo inh inactive.
